LmPK inh – inhibitors of Leishmania mexicana pyruvate kinase; Q27686; purified LmPK, Kinase-Glo ATP luminescence, 1 h; Potency, µM (series often up to 57.5 µM), for inactives: at the highest dose activity change, negative = inhibition, hits mostly inhibitors; 0.37% of 290,000 active; further: potency means the concentration at half of the fitted maximal effect; on the % scale 0 is the no-effect control and ±100 the full control effect
Target sequence (Q27686 whole entry, looked up): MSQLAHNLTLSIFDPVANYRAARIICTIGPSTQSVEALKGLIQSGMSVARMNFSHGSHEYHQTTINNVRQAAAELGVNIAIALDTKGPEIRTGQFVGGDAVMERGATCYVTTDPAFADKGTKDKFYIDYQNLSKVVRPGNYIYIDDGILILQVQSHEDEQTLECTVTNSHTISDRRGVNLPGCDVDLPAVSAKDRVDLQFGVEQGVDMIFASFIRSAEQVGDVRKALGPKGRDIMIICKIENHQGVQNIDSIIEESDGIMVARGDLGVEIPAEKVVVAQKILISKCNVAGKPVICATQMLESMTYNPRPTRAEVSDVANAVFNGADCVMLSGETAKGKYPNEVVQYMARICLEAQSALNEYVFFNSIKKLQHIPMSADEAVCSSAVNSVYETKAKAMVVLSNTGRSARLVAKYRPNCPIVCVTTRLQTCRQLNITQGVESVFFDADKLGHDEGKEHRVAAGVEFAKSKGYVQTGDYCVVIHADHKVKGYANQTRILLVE
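qHTS format; LmPK 0.1 nM; substrates PEP 0.5 mM and ADP 0.1 mM. One-hour room-temperature incubation, then coupled luciferase luminescence; 0.5 nM enzyme wells mark activation.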
TbPYK inhibitor – blocks Trypanosoma brucei pyruvate kinase | Q57TT1 | TbPYK enzyme, Kinase-Glo Plus ATP luminescence, 45 min | Potency, µM (doses to about 76.8 µM), without a hit: at the highest dose activity, negative = inhibition, most hits filed as inhibitors | 0.12% of 410,000 active | AID 624173; further: potency means the concentration at half of the fitted maximal effect; on the % scale 0 is the no-effect control and ±100 the full control effect; nearly all actives have a fitted effect of over 50% in size
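Screened from lowest to highest concentration, compounds were pinned into TbPYK/substrate mixtures, and ADP (130 uM final) was added. Plates sat at room temperature for 45 min prior to Kinase-Glo Plus detection by luminescence.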
Cycloheximide cs – affects cycloheximide protein synthesis inhibition readout, counter-screen. 12% of 300,000 active. cell reporter, cycloheximide protein synthesis inhibition counterscreen. max response, %; in the data active means max response mostly above about 13%, no sharp cut-off; inactive means mostly below about 14%; further: read at 38.3 µM for the half of the compounds with a filed dose; 0% is about no effect
RE007 growth inh – less growth of the S. pombe RE007 Vpr strain; 0.21% of 360,000 active; Potency, µM (doses to about 92.2 µM), for inactives: top-dose activity change, negative = less growth, hits mostly inhibitors; AID 651644; S. pombe RE007 Vpr strain, BacTiter-Glo ATP luminescence, 24 h; active means well fitted falling curve with a large enough effect; inconclusive means small, poorly fitted or top-dose-only effect; inactive means no such curve, though single readings can be large or run the other way; further: potency means the concentration at half of the fitted maximal effect; on the % scale 0 is the no-effect control and ±100 the full control effect; nearly all actives have a fitted effect of over 50% in size
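Fission yeast RE007 carrying one integrated HIV-1 vpr copy, seeded at OD 0.01 in PMG+AL medium with 23 nL pinned compound. Grown 24 h at 30 degrees; viability read by BacTiter-Glo luminescence after 5 min.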
FBPA Giardia inh – inhibitors of Giardia lamblia fructose-1,6-bisphosphate aldolase; A8B2U2; purified Giardia FBPA; Potency, µM (highest dose often 59.6 µM), for inactives: at the top dose activity, negative = inhibition, most hits filed as inhibitors; 0.71% of 290,000 active; further: potency means the concentration at half of the fitted maximal effect; on the % scale 0 is the no-effect control and ±100 the full control effect; nearly all actives have a fitted effect of over 55% in size
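40 nM FBPA preincubated 10 min at RT with compound (up to 57.5 uM final), then substrate plus GAPDH/TPI/NAD/arsenate coupling and diaphorase/resazurin added. Fluorescence read after 20 min at RT, 525/598 nm.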
Shiga toxin inh – inhibitors of Shiga toxin in Vero cells; 9.2% of 290,000 active; inhibition, % at 38.7 µM; Vero cells, Shiga toxin protein synthesis inhibition reporter; in the data active means inhibition mostly above about 28%, no sharp cut-off; inactive means mostly below about 43%; further: 0% is about no effect
* = called active by the depositor. The sample as a whole holds a higher share of hits than the screen did. Unless noted, the call rests on the fitted dose curve; in most records, active means well fitted curve in the direction sought with a large enough effect; inconclusive means small, poorly fitted or top-dose-only effect, or another doubt; inactive means no such curve, though single readings can be large; an effect the other way counts as inactive or inconclusive.

How did Cc1cccc(NC(=O)CCS(=O)(=O)c2cc(Br)cc3c2N(C(=O)C2CC2)CC3)c1 do in these assays?
TbPYK inhibitor: 2%

Results for Cc1onc(-c2ccncc2)c1C(=O)O ?
LmPK inh: -5%; TbPYK inhibitor: 1%; Cycloheximide cs: 27*; RE007 growth inh: 13%; FBPA Giardia inh: 1%; Shiga toxin inh: 55*

Results for CC(C)c1ccc(C(O)Cc2nc3ccccc3n2C)cc1 (configuration not stated) ?
LmPK inh: 1%; TbPYK inhibitor: -1%; Cycloheximide cs: 60*; RE007 growth inh: -3%; FBPA Giardia inh: -9%; Shiga toxin inh: 127*

How did CC(Sc1nnc2ccccn12)C(=O)Nc1ncc(Cl)cc1Cl (configuration not stated) do in these assays?
LmPK inh: 2%; TbPYK inhibitor: 2%; Cycloheximide cs: 26; RE007 growth inh: -10%; FBPA Giardia inh: 11%; Shiga toxin inh: 18

How did CCCCC/C=C\C[C@@H](O)/C=C/C=C/C=C/[C@@H](O)CCCC(=O)O do in these assays?
FBPA Giardia inh: 6%

What do the screens show for `O=C(CSc1nc(-c2ccccc2)cs1)NCCN1C(=O)CSC1=O`?
LmPK inh: -1%; TbPYK inhibitor: 0%; Cycloheximide cs: 30*; RE007 growth inh: -14%; FBPA Giardia inh: 3%; Shiga toxin inh: 38

Results for Cc1ccc(C(=O)NNC(=S)Nc2cccc3ccccc23)s1 ?
LmPK inh: -3%; TbPYK inhibitor: 1%; Cycloheximide cs: 30*; RE007 growth inh: -16%; FBPA Giardia inh: 4%; Shiga toxin inh: 67*

Results for Fc1ccccc1/C=N/n1cc(-c2ccccc2)[nH]c1=S ?
LmPK inh: inconclusive; TbPYK inhibitor: inconclusive; Cycloheximide cs: 18*; RE007 growth inh: -11%; FBPA Giardia inh: 0%; Shiga toxin inh: 64*

How did Cc1ccc2c(CN3CCCCC3)cc(=O)oc2c1C do in these assays?
LmPK inh: -1%; TbPYK inhibitor: 9%; Cycloheximide cs: 36*; RE007 growth inh: 12%; FBPA Giardia inh: 8%; Shiga toxin inh: 83

How did Cc1cccc(-n2ccnc2SCC(=O)Nc2ccc3c(c2)OCCO3)c1 do in these assays?
LmPK inh: 1%; TbPYK inhibitor: -9%; Cycloheximide cs: 27*; RE007 growth inh: -1%; FBPA Giardia inh: 1%; Shiga toxin inh: -2

Results for O=C1CC(N2CCN(Cc3ccccc3)CC2)C(=O)N1c1ccc2c(c1)OCCO2 (configuration not stated) ?
LmPK inh: -11%; TbPYK inhibitor: 3%; Cycloheximide cs: 21*; RE007 growth inh: 6%; FBPA Giardia inh: -6%; Shiga toxin inh: 43*

Results for CCOC(=O)CSc1nc(N)c(C#N)cc1C#N ?
LmPK inh: -1%; TbPYK inhibitor: 4%; Cycloheximide cs: 23; RE007 growth inh: 0%; FBPA Giardia inh: -4%; Shiga toxin inh: 42*

Results for Cc1ccccc1NC(=O)c1ccc2nccnc2c1 ?
LmPK inh: -1%; TbPYK inhibitor: 0%; Cycloheximide cs: 9; RE007 growth inh: 4%; FBPA Giardia inh: 7%; Shiga toxin inh: 24

What do the screens show for `COc1ccccc1-c1nnc(NC(=O)c2ccc(S(=O)(=O)N3CCOCC3)cc2)o1`?
LmPK inh: 2%; TbPYK inhibitor: -1%; Cycloheximide cs: -1; RE007 growth inh: -5%; Shiga toxin inh: 5

What do the screens show for `COc1ccc(/C=C\C(=O)NCC(=O)N/N=C/c2cccc(OC)c2O)cc1`?
LmPK inh: -4%; TbPYK inhibitor: -19%; Cycloheximide cs: 14; RE007 growth inh: -3%; FBPA Giardia inh: 4%; Shiga toxin inh: 12

Results for O=C(NCCCO)C(=O)NCc1ccccn1 ?
LmPK inh: 5%; TbPYK inhibitor: -1%; Cycloheximide cs: 2; RE007 growth inh: 12%; FBPA Giardia inh: 0%; Shiga toxin inh: 3
